According to PubChem BioAssay (NCATS):
Several values for one entry are separate records, joined by “and”; a condition that tells them apart may be missing. Identical values can stand only once. Results filed as inconclusive are left out. Values without a mark were called inactive. Activity calls are given as the source filed them. The call rests on the fitted dose curve; in most records, active means well fitted activation curve with a large enough effect; inconclusive means small, poorly fitted or top-dose-only effect; inactive means no such curve, though single readings can be large or run the other way.

Biological target: Cellular tumor antigen p53 (Homo sapiens) (UniProt P04637)
Assay: Primary qHTS for small molecule compounds that upregulate eGFP-tagged delta133p53alpha (in N-terminal) cells. (AID 2060322); further: nearly all actives have a fitted effect of over 75% in size;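 on activation: cells pre-induced with doxycycline then dosed without doxycycline; series mostly up to about 56 µM; 0% = DMSO vehicle and 100% = reference activator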
Conditions: NCI-H358 eGFP-delta133p53alpha fluorescence, 24 h; activation: stronger effect = higher value
Source text: Assay Development and Screening Technology
National Center for Advancing Translational Sciences (NCATS),
National Institute of Health (NIH), Rockville, Maryland
Cellular senescence (CS) is one of the hallmarks of aging and age-related diseases. Senescent cells are characterized by an irreversible growth arrest, an increase in senescence-associated beta-galactosidase (SA-beta-gal) activity and p16INK4a expression, an activation of the DNA damage response pathways, and the emergence of a senescence-associated secretory phenotype (SASP).
Delta133p53alpha, a human/primate-specific p53 protein isoform, delays or inhibits the induction of CS and SASP in various types of human cells, including progeria-derived fibroblasts, primary normal astrocytes, and CD8+ T lymphocytes. Induction of delta133p53alpha with small molecule compounds may provide therapeutic opportunities for inhibition of senescence/SASP-associated pathologies in progeria syndromes, astrocyte-mediated neuroprotection in neurodegenerative diseases, and possibly prevention and treatment of a wider range of senescence- and aging-associated diseases.
Here we report the development and validation of a cell-based quantitative high throughput screening (qHTS) assay in 1,536-well format. This qHTS assay uses the NCI-H358 cell line with doxycycline-inducible expression of enhanced green fluorescent protein (eGFP)-tagged delta133p53alpha, which allows efficient and highly quantitative measurement of the protein levels.
PROTOCOL TABLE (as described by Inglese J, Shamu CE and Guy RK. 2007)
SEQUENCE No. (e.g., 1, 2, 3, etc.); […] (e.g., Cells, Incubation, Reagent, etc.); VALUE; DESCRIPTION.
1; Cells; 4uL; 800 doxycycline treated cells / well in doxycycline-free media, 1536-well black, clear-bottom low base Aurora microplates.
2; Compounds; 23 nL; Kalypsis pin tool (Wako) equipped with 1536-well pin heads, 5-azacytidine positive control.
3; Incubation; 24 hr; 37C, 5% CO2; 95% relative humidity.
4; Aspiration; 1x; BioTek EL406 washer dispenser (Agilent).
5; Fixing; 3.5% paraformaldehyde, BioTek EL406 washer dispenser (Agilent).
6; Washing; 1x PBS; BioTek EL406 washer dispenser (Agilent).
7; Nuclei staining; 1:1000 dilution of Hoechst 33342 (Thermofisher), BioTek EL406 washer dispenser (Agilent).
8; Incubation; 20 min; in the dark at room temperature.
9; Washing; 2x, 1x PBS (ThermoFisher), BioTek EL406 washer dispenser (Agilent).
10; Reagent; 10 uL; 1x PBS per well, sealed with clear adhesive tape.
NOTES (numbers refer to sequence numbers above).
1. NCI-H358 cells expressing eGFP-tagged delta133p53alpha were grown in T75 culture flasks and treated with doxycycline for 24h, at 10 ng/ml for eGFP-D133p53a cells (N-terminal cell) and 100 ng/ml for D133p53a-eGFP cells (C-terminal cells). Cells were trypsinized, counted using a Counted 3 Automated Cell Counter (Thermo Fisher), and diluted to a concentration of 200,000 cells/ml. A Multidrop Combi Reagent Dispenser (ThermoFisher) was used to dispense 800 cells/well in […] of doxycycline-free media, into 1536-well black/clear bottom low base plates (AuroraMicroplates).
2. After plating cells, 23 nl of compound library, DMSO vehicle control or positive control (5-azacytidine) were transferred by Pin Tool (Wako). The plate map layout was the same for each plate: (column 1) non-doxycycline treated cells + DMSO vehicle control; (column 2) doxycycline treated cells + DMSO vehicle control baseline; (column 3) doxycycline treated cells + positive control 57.5 uM final concentration 5-azacytidine; (column 4) doxycycline treated cells + serial dilution of 5-azacytidine, 16-point 1:2 titration spanning 1.8 nM to […] final concentration; (columns 5-48) doxycycline treated cells + titration of library compounds.
3. Cells were incubated at 37 °C, 5 % CO2, 95% RH with breathable metal lid for 24h.
4-10. […] After two washes, 10 ul of 1X PBS (Thermo Fisher) was dispensed to each well. Clear adhesive plate seals (VWR) were applied and plates stored at 4 °C.
11. […]
Potency means the concentration at half of the fitted maximal effect.

Sequence of Cellular tumor antigen p53 (Homo sapiens) (P04637 whole entry, looked up): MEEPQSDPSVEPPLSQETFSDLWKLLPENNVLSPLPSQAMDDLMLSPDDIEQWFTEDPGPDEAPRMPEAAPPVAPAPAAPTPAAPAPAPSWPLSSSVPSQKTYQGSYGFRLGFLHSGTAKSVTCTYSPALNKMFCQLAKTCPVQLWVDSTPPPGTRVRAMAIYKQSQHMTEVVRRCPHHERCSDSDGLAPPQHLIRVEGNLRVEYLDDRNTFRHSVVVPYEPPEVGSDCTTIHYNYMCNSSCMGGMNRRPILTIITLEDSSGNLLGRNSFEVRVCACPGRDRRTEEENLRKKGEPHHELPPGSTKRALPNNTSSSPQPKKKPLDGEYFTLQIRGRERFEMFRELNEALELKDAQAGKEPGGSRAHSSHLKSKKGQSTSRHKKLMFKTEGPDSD

SMILES | activation | Potency
CC(CC(C#N)(c1ccccc1)c1ccccc1)N(C)C (stereo not given) | 24.3% | 
COC(=O)C1(C)CCC(O)C2(C)c3cc(O)c(C(C)C)cc3C(O)C(OC(C)=O)C12 (stereo not given) | -2.68% | 
C[C@]12CC[C@H]3[C@@H](CCC4=CC(=O)CC[C@@]43C)[C@@H]1CC[C@@H]2C(=O)O | 1.69% | 
C[C@@H]1CC[C@H]2[C@@H](C)C(=O)O[C@@H]3O[C@@]4(C)CC[C@@H]1[C@]32OO4 | 0% | 
CC(C)[C@@H](CN1CC[C@@](C)(c2cccc(O)c2)[C@@H](C)C1)NC(=O)[C@H]1Cc2ccc(O)cc2CN1 | 29.1% | 
Cc1c(Cl)c(=O)oc2cc(OP(=O)(OCCCl)OCCCl)ccc12 | -15.9% | 
CN1C(=O)CN=C(c2ccccc2)c2cc(Cl)ccc21 | -7.34% | 
CC[C@@]1(O)C(=O)OCc2c1cc1n(c2=O)Cc2cc3ccccc3nc2-1 |  | 1.09 µM (active)
O=c1[nH]oc2c1CCNC2 | -18.6% and 14.5% | 
CC(C)(N)Cc1ccccc1Cl | 10.7% | 
Cc1[nH]c2ccc(O)cc2c1CCN | -25.5% | 
CC(C)N[C@@H]1CCn2c(=O)[nH]c3cccc(c32)[C@@H]1O | 13.7% | 
C=C1C[C@]2(O)[C@@]3(C)CCC(=O)C(C)(C)C3=C(O)C(=O)[C@@]2(C)[C@@H]2C(=O)O[C@@](C)(C(=O)OC)C(=O)[C@@]12C | -4.58% | 
CC1=C2[C@H]3OC(=O)[C@@H](C)[C@@H]3CC[C@@]2(C)C=CC1=O | 11.7% | 
NCCc1ccc(S(=O)(=O)F)cc1 | -21.4% | 
COP(=S)(OC)Oc1ccc(S(=O)(=O)N(C)C)cc1 | 5.86% | 
CC1=CC2/C=C(\C)CCC(O)C3OC(C)(C)OC3CC(=O)OC23C(=O)NC(CC(C)C)C3C1C (stereo not given) | 6.87% | 
Cc1c(C(=O)Nc2cccc(C(F)(F)F)c2)cc(-c2ccccc2)n1CCCN1CCOCC1 | -17.9% and -8.11% | 
Clc1cccc(N2CCNCC2)c1 | 17.5% | 
Oc1ccc2c(c1)C13CCCC[C@H]1[C@@H](C2)N(CC1CCC1)CC3 | 12.3% | 

SMILES | activation | Potency
N#Cc1ccc(N2CCN(C(=O)COc3ccc4[nH]cc(CCN)c4c3)CC2)cc1 | -4.3% | 
O=C(O)C(=O)c1cn(Cc2ccccc2)c2ccc(-c3ccc(OC(F)(F)F)cc3)cc12 | -6.9% and -6.21% | 
OC(c1ccccc1)(c1ccccc1)C1CCNCC1 | -13.4% | 
COc1ccc2[nH]cc(CCN(C(C)C)C(C)C)c2c1 | 23.2% | 
COc1cc2cc(c1Cl)N(C)C(=O)C[C@H](OC(=O)C(C)C)[C@]1(C)O[C@H]1[C@H](C)[C@@H]1C[C@@](O)(NC(=O)O1)[C@H](OC)C=CC=C(C)C2 | 0.447% | 
COC1=C[C@@H]2[C@@H]3Cc4ccc(OC)c(O)c4[C@]2(CCN3C)CC1=O | 8.33% | 
COP(=S)(OC)Oc1cc(Cl)c(Cl)cc1Cl | -17.5% | 
NC(=O)c1ccc(OCC(O)CN2CC=C(c3ccc(F)cc3)CC2)cc1 (stereo not given) | 5.52% | 
N[C@@H](Cc1ccc(Oc2cc(I)c(O)c(I)c2)c(I)c1)C(=O)O | 11.7% | 
c1cncc(OC[C@@H]2CCN2)c1 | -4.3% | 
CC[C@@H](C(N)=O)N1CCCC1=O | 0.54% | 
CCCCOC(=O)c1ccccc1C(=O)OCc1ccccc1 | -2.82% | 
C=C[C@H]1[C@H](O[C@@H]2O[C@H](CO)[C@@H](O)[C@H](O)[C@H]2O)OC=C2C(=O)OCC[C@H]21 | 6.11% | 
CC1=C(C(=O)O)N2C(=O)[C@@H](N)[C@H]2SC1 | -3.35% | 
O=C(Nc1ccc(Br)cc1)c1cc(Br)cc(Br)c1O | 29.9% | 
CC(C)OC(=O)c1ccnc2cc(C(OCCN3CCCCC3)c3ccccc3Cl)sc12 (stereo not given) | -11.2% | 
COC(=O)[C@@H](N)CCCN=C(N)N[N+](=O)[O-] | -9.21% and -14.8% | 
CC1=CC2/C=C(\C)CCC(O)C(O)/C=C/C(=O)C23C(=O)NC(CC(C)C)C3C1C (stereo not given) |  | 13.1 µM (active)
CCCn1c(=O)c2[nH]c(C3CCCC3)nc2n(CCCOC(=O)c2ccc(S(=O)(=O)F)cc2)c1=O | 11.3% | 
CCCN(CCC)[C@@H]1CCc2ccc(O)cc2C1 | -24.8% | 
